# Test results taken from PubChem BioAssay (NCATS).
# Inconclusive results are not listed. A number with no mark means an inactive call. Calls of active or inactive are those of the source. Calls follow the shape of the dose curve; as a rule, active = well fitted activation curve with a large enough effect; inconclusive = small, poorly fitted or top-dose-only effect; inactive = flat fitted curve, though single readings scatter.
# Assay: Cellular Toxicity (caspase-3) H-4-II-E (AID 663);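 as to caspase-3 activation: cells exposed to compound for 16 hr before readout; 0% = DMSO basal and 100% = 100 µM tamoxifen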
# Settings: H-4-II-E rat hepatoma; Potency: caspase-3 activation; series mostly up to 92.2 µM; caspase-3 activation: at the top concentration
# Source text: NIH Chemical Genomics Center [NCGC]
# NIH Molecular Libraries Screening Centers Network [MLSCN]
# National Institutes of Environmental Health Sciences [NIEHS]
# National Toxicology Program [NTP]
# We have developed a 1536-well cell-based assay for quantitative high throughput screening (qHTS) against a number of cell lines to determine in vitro caspase 3/7 of small molecules. This particular assay uses the H-4-II-E cell line which is derived from rat hepatoma.
# NCGC Assay Protocol Summary:
# The Caspase-Glo 3/7 assay (Promega) is a homogeneous method to measure caspase-3 and caspase-7 activities in cultured cells. The quantitation of caspase 3/7 activity is based on the cleavage of a peptide-aminoluciferin substrate. After caspase cleaves the substrate the free aminoluciferin is liberated and serves as the substrate of luciferase, which generates the light. The luminescent signal is proportional to amount of caspase 3/7 activity present.
# Using the Caspase-Glo 3/7 assay, the amount of caspase 3/7 activity was measured in the H-4-II-E cell line with complete culture medium following compound treatment for 16 hours. The assay was performed in opaque white 1536-well plates. In the screen, tamoxifen and doxorubicin were used as positive controls. Library compounds were measured for their ability to cause the activation of caspase 3/7 in the cell line, as reflected by an increase in luminescence signal, in a concentration-dependent manner. Data were normalized to the controls for basal activity (DMSO only) and 100% stimulation (100 uM tamoxifen). AC50 values were determined from concentration-response data modeled with the standard Hill equation.
# qHTS protocol for caspase 3/7 assay in H-4-II-E cells
# [Step] [Parameter] [Value] [Description]
# 1. Reagent; 5 uL; 1500 H-4-II-E cells/well
# 2. Time; 5 hr; 37 °C incubation
# 4. Controls; 23 nL; Tamoxifen 0.23 uM to 100 uM & Doxorubicin 7.0 pM to 100 uM
# 5. Time; 16 hr; 37 °C incubation
# 6. Reagent; 5 uL; Caspase-Glo 3/7 reagent
# 7. Time; 20 min; Room Temperature
# 8. Detection; Luminescence; Viewlux plate reader
# Keywords: caspase 3/7, apoptosis, H-4-II-E cell line, luminescence, NTPHTS, NTPHTS_NCGC, NIEHS, EPA, DSSTox, MLSMR, MLSCN, NIH Roadmap, qHTS, NCGC
# Potency is read from the fitted curve at half-maximal effect.
Compound,caspase-3 activation [%],Potency
ClC(Br)Br,0.561,–
ClC(Cl)(Cl)C(Cl)(Cl)Cl,0.142,–
ClC(Cl)Br,-0.0596,–
CCOC(=O)CC(SP(=O)(OC)OC)C(=O)OCC (stereo not given),-0.122,–
O=Cc1ccc(Cl)cc1Cl,1.07,–
Oc1ccc(Cl)c(Cl)c1,1.18,–
CCSC(=O)N1CCCCCC1,0.842,–
CCCCC(CC)COC(=O)c1ccc(C(=O)OCC(CC)CCCC)c(C(=O)OCC(CC)CCCC)c1 (stereo not given),2.06,–
OCCCCO,-0.584,–
S=c1[nH]c2ccccc2[nH]1,0.476,–
O=[N+]([O-])/C=C/c1ccccc1,–,6.31 µM (active)
COP(=S)(OC)SCn1nnc2ccccc2c1=O,-0.882,–
ClCC(Cl)CCl,-0.169,–
CC(C)OS(C)(=O)=O,0.368,–
c1ccc(P(c2ccccc2)c2ccccc2)cc1,0.0259,–
Nc1cc(Cl)cc(C(=O)O)c1Cl,0.328,–
COC(=O)Nc1nc2ccccc2[nH]1,0.718,–
Cc1ccc(N)cc1Cl,0.508,–
O=S(=O)(O)F,-0.256,–
Cc1cccc(N)c1C,-0.608,–

Compound,caspase-3 activation [%],Potency
Oc1cc(Cl)ccc1Cl,-0.576,–
Oc1cccc(Cl)c1,0.517,–
CC(C)Br,0.595,–
Cl/C=C/Cl,-0.646,–
C(CCOCC1CO1)COCC1CO1 (stereo not given),1.95,–
C1CC2OC2CC1C1CO1 (stereo not given),1.37,–
CN=C=O,0.00674,–
CN(C)C(=O)Cl,1.57,–
COc1c(C(C)(C)C)cc([N+](=O)[O-])c(C)c1[N+](=O)[O-],0.0216,–
Cc1ccccc1[N+](=O)[O-],0.65,–
N#CCCC#N,-0.674,–
CC(C)(C)c1ccccc1O,0.422,–
O=C(O)C(Br)Br,0.0709,–
CCOP(=S)(OCC)Oc1nc(Cl)c(Cl)cc1Cl,-0.00737,–
Cc1coc2c1CCC(C)C2 (stereo not given),0.172,–
N#CC(Br)Br,14,–
CCC/C=N/O,1.08,–
CC(=O)NNc1ccccc1,1.7,–
ClC=CCl,-0.371,–
Cl/C=C/CCl,0.11,–
